Rows were chosen to be rich in hits. Some 5.2% of all compounds tested hit in one or more screens of this group.
Sfp inh: qHTS Assay for Inhibitors of Bacillus subtilis Sfp phosphopantetheinyl transferase (PPTase); 4'-phosphopantetheinyl transferase ffp (Bacillus subtilis), Q9F4F7; Biochemical Sfp PPTase activity, qHTS; Potency, µM, for inactives: largest response in the series, negative = inhibition, most hits filed as inhibitors; hit rate 3.5% among 310,000; AID 1490, 2009;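 further: the enzyme is Sfp with the accession as filed and its product quenches rhodamine fluorescence; potency means the concentration at half of the fitted maximal effect; 0% = enzyme reaction without inhibitor and -100% = no enzyme wells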
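Reaction rates are the 30-min fluorescence difference (ex 525, em 598 nm) in wells containing 15 nM Sfp, 5 uM rhodamine-CoA and 12.5 uM BHQ-2-YbbR at pH 7.6 with 10 mM MgCl2.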
Tau fibril FP: qHTS for Inhibitors of Tau Fibril Formation, Fluorescence Polarization; Potency, µM (doses to about 57.7 µM), inactives show at the top dose activity, negative = inhibition, actives largely listed as inhibitors; AID 1468, 2008; K18 P301L tau heparin fibrillization, Alexa594 FP, 6 h; Microtubule-associated protein tau (Homo sapiens), P10636; hit rate 0.39% among 280,000; further: potency means the concentration at half of the fitted maximal effect; nearly all actives have a fitted effect of over 55% in size
Target sequence (P10636 561-689 P618L limits assumed): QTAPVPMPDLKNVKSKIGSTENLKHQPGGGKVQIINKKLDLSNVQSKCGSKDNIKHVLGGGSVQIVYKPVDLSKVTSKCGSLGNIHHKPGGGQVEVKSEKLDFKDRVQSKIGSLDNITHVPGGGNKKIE
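Compound effects on tau fibrillization are measured by Alexa 594 fluorescence polarization (ex 555, em 632 nm). K18 P301L tau is used at 15 uM with 0.24 uM labeled tracer, and 20 uM heparin induces aggregation over 6 hr at 37 C.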
Tau fluor counter: Counterscreen qHTS for Inhibitors of Tau Fibril Formation, Fluorescence Polarization; Potency, µM (highest dose often 57.7 µM), for the others: at the highest dose activity change, negative = decrease; AID 1463, 2008; hit rate 0.93% among 280,000; tau K18 P301L Alexa594 fluorescence, heparin fibrillization; further: potency means the concentration at half of the fitted maximal effect; nearly all actives have a fitted effect of over 55% in size
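Human tau K18 P301L (15 uM unlabeled, 0.24 uM Alexa 594-labeled) in 100 mM sodium acetate pH 7 with 20 uM heparin, 6 hr at 37 C. ThT 30 uM added, 1 hr ambient; Alexa 594 FP and total fluorescence read at 555/632 nm.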
FBPA coupling cs: qHTS Assay for Inhibitors of Fructose-1,6-bisphosphate Aldolase from Giardia Lamblia: Coupling assay counterscreen. coupling enzyme system counterscreen, AmpLite Red fluorescence. activity change, negative = inhibition, % at 58.2 µM, hits read low. hit rate 0.67% among 290,000. AID 2472, 2010; in the data active means activity change below about -30%
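Counterscreen of the coupled detection system alone, without aldolase: glyceraldehyde-3-phosphate coupling enzymes plus AmpLite Red readout. Compounds at 57.5 uM final, 10 min RT preincubation, 20 min RT reaction, fluorescence 525/598 nm.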
Tau ThT inhib: qHTS for Inhibitors of Tau Fibril Formation, Thioflavin T Binding | recombinant tau K18 P301L, heparin-induced fibrillization, ThT fluorescence | Potency, µM (series often up to 57.4 µM), for inactives: at the top dose activity, negative = inhibition, usual class: inhibitors | hit rate 2.1% among 270,000 | Microtubule-associated protein tau (Homo sapiens), P10636; further: potency means the concentration at half of the fitted maximal effect; nearly all actives have a fitted effect of over 55% in size
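ThT emission at 510 nm, taken 1 hr after adding 30 uM dye, quantifies aggregates formed when 20 uM heparin acts on human tau K18 P301L for 6 hr at 37 C.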
An asterisk follows results filed as active; ? = inconclusive; . = no result shown; [ ] = dose if it differs, or a comment. Unless noted, the call rests on the fitted dose curve; in most records, active means well fitted curve in the direction sought with a large enough effect; inconclusive means small, poorly fitted or top-dose-only effect, or another doubt; inactive means no such curve, though single readings can be large; an effect the other way counts as inactive or inconclusive. Unless noted, on the % scale 0 is the no-effect control and ±100 the full control effect.

SMILES	Sfp inh	Tau fibril FP	Tau fluor counter	FBPA coupling cs	Tau ThT inhib
C=CC1=C2C=C(C3CC3)N(C3CCCC3)C=C2C(=O)C(C)(OC(=O)c2ccco2)C1=O (stereo not drawn)	0%	0%[11.6 µM]	-3%[11.6 µM]	-42*	-6%[11.5 µM]
CCC(=O)N1CCN(c2ccc(NC(=O)c3ccc(N4CCCC4)c([N+](=O)[O-])c3)cc2)CC1	-2%	-9%	-16%	2	0.63µM*
O=C(OCC(=O)N(C1CCCCC1)C1CCCCC1)c1ccccc1O	-4%	.	.	0	.
CSc1sc(C)cc1C1C(C#N)=C(N)N(c2cccnc2)C2=C1C(=O)CC(C)(C)C2 (stereo not drawn)	22%	-6%	-13%	3	-15%
COc1ccccc1C1CC(=O)NC(C)=C1C(=O)OCC(C)C (stereo not drawn)	13%	5%	-1%	1	-4%
Nc1ccccc1C(=O)NNc1c2ccccc2nc2ccccc12	-9%	3%	13µM*[quencher]	-2	5.6µM*
COc1ccccc1N(O)C1CC(=O)N(c2ccc(F)cc2)C1=O (stereo not drawn)	?	?	16µM*[quencher]	-14	14µM*
CCOC(=O)c1c(N)sn(-c2ccccc2)c1=S	1%	-4%	-10%	1	-10%
CCN(CC)c1ccc2c(c1)CCCN2	-6%	?	?	2	25µM*
CCCCCCCCCCCCCCCCCCCCCCCCCCCCCC	-18%	.	.	1	.
O=C(O)c1ccc2c(c1)C(=O)N([C@@H](Cc1ccc(O)cc1)C(=O)O)C2=O	19%	.	.	0	.
CCN(CC)C(=O)c1c(NC(=O)c2ccccc2)sc(C)c1C	-1%	9%	-5%	1	-9%
COc1ccc(-c2nc(-c3cccs3)c(-c3cccs3)[nH]2)cc1OC	17%	10%	10µM*[quencher]	-2	?
CC(=O)N1CCN(c2ccc(NC(=O)/C=C/c3ccccc3)cc2)CC1	13%	9%	-27%	1	2.5µM*
Cc1ccc(OCCOCCN2CCN(C)CC2)c([N+](=O)[O-])c1	79µM*	-9%	-11%	2	-12%
C/C(=N\Nc1ncc(Cl)cc1Cl)c1ccc(C#N)cc1	11%	-13%	-3%	0	?
CC1(C)Nc2ccc(O)cc2-c2c1ssc2=S	45µM*	?	?	-20	11µM*
Cc1ccc(NC(=O)CSc2nnc3scc(-c4ccc(Cl)cc4)n23)cc1	.	?	0%	.	6%
CCOC(=O)C(CC)n1nnc2sc(-c3ccccc3)cc2c1=O (stereo not drawn)	.	6%	-25%	.	?
Cc1ccc(C(=O)NCC(=O)OCc2cc(=O)n3c(C)csc3n2)cc1	.	-5%	-7%	.	-15%
COc1ccc(C(=O)NCC(=O)N=Nc2c(O)n(Cc3ccccc3)c3ccccc23)cc1OC	14%	6%	-6%	3	?
COC(=O)c1ccc(NC(=S)N2CCN(C(=O)c3ccco3)CC2)cc1	45µM*	.	.	.	.
Cc1cc(C)c2sc(N(Cc3cccnc3)C(=O)CCOc3ccccc3)nc2c1	.	-16%	-17%	.	-11%
CCCCc1nnc(SCc2cc(=O)c3cc(F)ccc3[nH]2)n1C	.	-6%	-3%	.	-4%
C[C@@H]1Cc2c(O)c(O)cc(O)c2C(=O)O1	-9%	25µM*	-21%	-3	32µM*
SMILES	Sfp inh	Tau fibril FP	Tau fluor counter	FBPA coupling cs	Tau ThT inhib
CCOc1ccc(C2CC(=O)N(c3cccc(F)c3)C3=C2C(=O)OC3)cc1 (stereo not drawn)	.	-9%	-16%	.	-8%
CN(C)CCN(C(=O)c1ccc(C(=O)c2ccccc2)cc1)c1nc2cc3c(cc2s1)OCO3	56µM*	.	.	.	.
CCOc1ccc(C(=S)NC2CCCCC2)cc1OCC	14µM*	.	.	1	.
O=S(O)CO	2%	.	.	1	.
Cc1ccc(NC(=S)Nc2cccc(-c3n[nH]c(=S)o3)c2)cc1	50µM*	-3%	-30%	13	?
COC(=O)C1(C(=O)OC)C[C@@H]2CON=C2[C@H]1c1ccccc1	-10%	?	-22%	-1	-8%
CSc1ccc(Cn2nnc(C(=O)Nc3ccc(C)cc3Cl)c2N)cc1	.	?	-8%	.	12%
Cc1cc2nc(-c3ccc(SCc4ccc(C(=O)O)cc4)nc3)[nH]c2cc1C	22µM*	-8%	-9%	-5	-9%
CC(=O)Oc1ccc2c(c1OC(C)=O)OCC1(O)Cc3c(cc(OC(C)=O)c(OC(C)=O)c3OC(C)=O)C21 (stereo not drawn)	-1%	-12%	?	-1	?
COc1ccc(C2C=C(c3cccs3)Nc3nc(CCCO)nn32)cc1 (stereo not drawn)	16µM*	?	-12%	-8	?
Oc1ccc2ccccc2c1N=Nc1ccc(F)cc1	10%	-9%	-16%	0	?
Cc1ccc(Cc2c(C)nc3nc(SCC(=O)NCc4ccco4)nn3c2C)cc1	-37%	-1%	-3%	1	?
Fc1cc2[nH]c(=S)[nH]c2c(Br)c1N1CCSCC1	50µM*	.	.	3	.
COCCOCC(O)CN1CCN(c2ccc(C)cc2)CC1 (stereo not drawn)	79µM*	6%	2%	-6	3%
CCN(CC)S(=O)(=O)c1ccc2c(c1)c(=O)c(C(=O)N1CCN(c3ccc(F)cc3)CC1)cn2C	.	-2%	-40%	.	?
Cc1cccc(/N=C/c2nc(-c3ccccc3Br)oc2O)n1	1%	-10%	?	2	?
S=c1[nH]nc(-c2cnccn2)n1-c1ccccc1	56µM*	-3%	5%	9	3%
CC1Cc2ccccc2N1S(=O)(=O)c1nnc(NC(=O)c2cccc(F)c2)s1 (stereo not drawn)	.	-3%	-28%	.	?
COc1ccc(NC(C)=O)cc1S(=O)(=O)Nc1ccccc1C(=O)NCCc1ccccc1	11%	.	.	5	.
c1ccc(Nc2nnc(SCc3cccc4ccccc34)s2)cc1	-10%	-10%	16µM*[quencher]	1	-10%
Cc1ccc(-c2csc(N)n2)s1	35µM*	?	-29%	-1	32µM*
COc1cccc(C(=O)Nc2nc3nc(C)c(C)c(=O)n3[nH]2)c1	.	-3%	1%	.	-12%
C=C1CCC[C@]2(C)C[C@H]3OC(=O)[C@H](CNCCc4ccccc4OC)C3CC12 (stereo partly drawn)	56µM*	0%	-1%	0	-2%
Cc1ccnc(Nc2nc(-c3c(C)nc4sccn34)cs2)c1	?	7%	14µM*[quencher]	-4	7.9µM*
O=C(Cn1nnc(-c2ccccc2NC(=O)c2ccccc2)n1)Nc1ccc2c(c1)OCCO2	-18%	?	-23%	3	?
O=[N+]([O-])c1ccc(O)c(C=Nc2ccc3c(c2)OCCO3)c1	-9%	6%	3%	0	1%
CC(C)(C)NC(=O)C(c1ccncc1)N(Cc1cccs1)C(=O)c1csnn1 (stereo not drawn)	-9%	-2%	-13%	1	-12%
